According to PubChem BioAssay:
Where “and” joins values, the source holds several entries; their conditions need not be identical. Identical values can stand only once. Records with an inconclusive call do not appear. Calls of active or inactive are those of the source.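 The calls were made as follows, unless noted: active = normalized viability below 100% at a tested concentration; inactive = the rest.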

Experiments:
[1] = modulation of C. elegans fzo-1 (AID 1259413; call rule not given here;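 also: fzo-1 mutant C. elegans worms in liquid wells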); conditions: C. elegans fzo-1 modulator screen, mean read-out; stronger effect = higher value
[2] = EMT-state selective cytotoxicity in co-culture – imaging, PC-3E GFP, TEM4-18 mCherry, primary screen (AID 1345086;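 active = compounds killing one labelled cell type while sparing the other, by normalised counts and ratio limits, not self-fluorescent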;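 as to all read-outs here: cells exposed to compound for 72 h before imaging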;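 as to red/green cell ratio (normalised): normalised mesenchymal count divided by normalised epithelial count so high means epithelial killing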); conditions: PC-3E GFP / TEM4-18 mCherry co-culture, imaging cell counts, at 1 µM; for red/green cell ratio (normalised): actives lie on both sides, counts scaled to control wells, 1 = unselective
[3] = viability loss in pontine glioma line – cell-based, SU-DIPG-XVII, MIPE5.0, CellTiter-Glo, qHTS, dose response (AID 1347060; cut-off not given, nearly all actives have AC50 up to about 26 µM;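 as to AC50: cells exposed to compound for 48 hours before viability readout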); conditions: CellTiter-Glo ATP luminescence
[4] = viability loss in pontine glioma line – cell-based, SU-DIPG-XIII, MIPE4.0, CellTiter-Glo, qHTS, dose response (AID 1347061; cut-off not given, nearly all actives have AC50 up to about 37 µM;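 also: cells exposed to compound for 48 hours before readout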); conditions: CellTiter-Glo ATP luminescence
[5] = viability loss in pontine glioma line – cell-based, JHH-DIPG-1, MIPE4.0, CellTiter-Glo, qHTS, dose response (AID 1347062; cut-off not given, nearly all actives have AC50 up to about 27 µM;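 as to AC50: cells exposed to compound for two days before readout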); conditions: JHH-DIPG-1 viability, CellTiter-Glo ATP luminescence
[6] = viability loss in pontine glioma line – cell-based, SU-DIPG-IV, MIPE4.0, CellTiter-Glo, qHTS, dose response (AID 1347063; cut-off not given, nearly all actives have AC50 up to about 30 µM;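 also: compound exposure lasted 48 hours before the viability readout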); conditions: CellTiter-Glo ATP luminescence
[7] = viability loss in pontine glioma line – cell-based, SU-DIPG-XIII, MIPE5.0, CellTiter-Glo, qHTS, dose response (AID 1347064; cut-off not given, nearly all actives have AC50 up to about 23 µM); conditions: CellTiter-Glo ATP luminescence
[8] = viability loss in pontine glioma line – cell-based, SU-DIPG-XXV, MIPE5.0, CellTiter-Glo, qHTS, dose response (AID 1347065; cut-off not given, nearly all actives have AC50 up to about 26 µM;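 also: cells exposed to compound for 48 hours before ATP readout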); conditions: CellTiter-Glo ATP luminescence
[9] = JHH-DIPG-1 glioma cell viability, MIPE5.0 library, CellTiter-Glo luminescence, qHTS (AID 1347067; cut-off not given, nearly all actives have AC50 up to about 26 µM;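 also: cells exposed to compound for 48 hours before readout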); conditions: JHH-DIPG-1 glioma viability, CellTiter-Glo ATP luminescence
[10] = growth inhibition of DIPG cells – cell-based, MIPE5.0 library, qHTS (AID 1347068; cut-off not given, nearly all actives have IC50 up to about 30 µM); conditions: SU-DIPG-XXV viability
[11] = viability loss with induced miR-34 in A549 – imaging, A549 dox-inducible miR-34, nuclei and caspase counts, primary screen (AID 1347080;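 active = compounds whose cell count with miR-34 switched on is under 0.7 times the count with it off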); conditions: A549 miR-34 inducible, Hoechst nuclei count, 48 h
[12] = MELAS cybrid and Rieske KO viability enhancers – cell-based, MELAS cybrids, Rieske KO mouse fibroblasts, CellTiter-Glo, primary screen (AID 1508586;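 active = mean z-score across replicates of 1.96 or higher in either the MELAS or the Rieske mutant cell line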;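 also: z relative to plate mean and SD of compound and empty wells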); conditions: low glucose
[13] = compounds altering HSF1 focus formation in cells – imaging, Selleck Cancer Library (AID 1347162; in the data active = plate-normalised HSF1 focus index below about 0.46); conditions: human cells, HSF1 nuclear foci imaging, at 10 µM; SSMD: measured here: HSF1 foci SSMD mean; cell count: measured here: cell number; plate-normalised HSF1 focus index: stronger effect = lower value
[14] = growth inhibition of DIPG cells – cell-based, MIPE4.0 library, CellTiter-Glo luminescence, qHTS (AID 1347066; cut-off not given, nearly all actives have AC50 up to about 30 µM;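 also: cells exposed to compound for 48 hours before readout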); conditions: SU-DIPG-VI viability, CellTiter-Glo ATP luminescence
[15] = blockers of cellular phospholipid synthesis – cell-based, LOPAC library, screen 4, primary screen (AID 1347384; call rule not given here); conditions: animal cells, phospholipid biosynthesis inhibition screen; at 10 µM
[16] = drug combination growth inhibition, ovarian cancer – cell-based, oncology-focused library, rucaparib conditional, profiling panel (AID 1508598); conditions: patient-derived ovarian cancer cells, CellTiter-Glo viability, 144 h, stronger effect = lower value
[17] = measured here: epithelial PC-3E GFP cell survival
[18] = measured here: mesenchymal TEM4-18 mCherry cell survival
[19] = stronger effect = lower value, cell number ratio, induced over uninduced
[20] = measured here: relative caspase fold change +Dox/-Dox
[21] = measured here: total cells with miR-34 induction, stronger effect = lower value
[22] = measured here: total cells without miR-34 induction
[23] = MELAS cybrid survival, CellTiter-Glo 48 h, stronger effect = higher value
[24] = Rieske KO mouse fibroblast survival, CellTiter-Glo 72 h

CC(C)[C@H](N)C(=O)OCCOCn1cnc2c(=O)[nH]c(N)nc21
1.65: fold change [11, 20]
0.16 and -0.416: z-score [12, 24]
1.13: normalised cell number [2, 17]
inactive: mean signal [1] 266 | red/green cell ratio (normalised) [2] 0.91 | outcome [3] | outcome [4] | outcome [5] | outcome [6] | outcome [7] | outcome [8] | outcome [9] | outcome [10] | fold change [11, 19] 0.847 | z-score [12, 23] 0.38 and 0.156
11500: cell count [11, 22]
9730: cell count [11, 21]
1.03: normalised cell number [2, 18]

CNNCc1ccc(C(=O)NC(C)C)cc1
0.95: normalised cell number [2, 17]
inactive: mean signal [1] 227 | red/green cell ratio (normalised) [2] 1.09 | outcome [3] | outcome [4] | outcome [5] | outcome [7] | outcome [8] | outcome [9] | outcome [10] | fold change [11, 19] 0.927 and 0.93 and 0.882 | plate-normalised HSF1 focus index [13] 1.17 | z-score [12, 23] -0.384 and 0.576
-1.08 and 0.362: z-score [12, 24]
8930 and 9660 and 9580: cell count [11, 21]
0.658 and 1.32 and 1.82: fold change [11, 20]
2.76: SSMD [13]
7850: cell count [13]
9640 and 10400 and 10900: cell count [11, 22]
1.03: normalised cell number [2, 18]

CC(N)C12CC3CC(CC(C3)C1)C2 (centres undefined)
1.11: normalised cell number [2, 17]
inactive: mean signal [1] 212 | red/green cell ratio (normalised) [2] 0.95 | outcome [3] | outcome [4] | outcome [5] | outcome [6] | outcome [7] | outcome [8] | outcome [14] | outcome [10]
1.06: normalised cell number [2, 18]

Nc1ccn([C@H]2CC[C@@H](CO)O2)c(=O)n1
9340 and 9420 and 10000: cell count [11, 22]
inactive: mean signal [1] 305 | red/green cell ratio (normalised) [2] 0.76 | outcome [6] | outcome [14] | fold change [11, 19] 1 and 0.95 and 0.852 | outcome [15] | z-score [12, 23] -0.041 and 0.441
1.16: normalised cell number [2, 17]
-0.157 and -0.525: z-score [12, 24]
0.845 and 0.908 and 1.17: fold change [11, 20]
0.88: normalised cell number [2, 18]
9380 and 8950 and 8540: cell count [11, 21]

Cc1cnc(NC(=O)C2=C(O)c3ccccc3S(=O)(=O)N2C)s1
1.16: normalised cell number [2, 17]
inactive: mean signal [1] 257 | red/green cell ratio (normalised) [2] 0.91 | outcome [3] | outcome [5] | outcome [6] | outcome [7] | outcome [8] | outcome [14] | outcome [9] | outcome [10] | outcome [15] | z-score [12, 23] -0.282 and 0.497 and -0.212
0.842 and 0.0996 and -0.732: z-score [12, 24]
1.05: normalised cell number [2, 18]

CC[C@@]1(O)C(=O)OCc2c1cc1n(c2=O)Cc2cc3c(CN(C)C)c(O)ccc3nc2-1
active: AC50 [3] 0.0525 µM | AC50 [5] 8.33 µM | AC50 [6] 0.332 µM | AC50 [9] 4.17 µM | viability ([16]; at 0.000305 µM, OCI-P5x cells, with rucaparib 20 µM, 100% = cells with rucaparib alone) 94.2% | viability ([16]; at 0.00122 µM, OCI-C5x cells, with rucaparib 10 µM, 100% = cells with rucaparib alone) 89.3% | viability ([16]; at 0.00122 µM, OCI-C5x cells, without rucaparib) 92.9% | viability ([16]; at 0.00122 µM, OCI-P5x cells, with rucaparib 20 µM, 100% = cells with rucaparib alone) 83.1% | viability ([16]; at 0.00122 µM, OCI-P5x cells, without rucaparib) 79.7% | viability ([16]; at 0.00488 µM, OCI-C5x cells, with rucaparib 10 µM, 100% = cells with rucaparib alone) 83.9% | viability ([16]; at 0.00488 µM, OCI-C5x cells, without rucaparib) 62.6% | viability ([16]; at 0.00488 µM, OCI-P5x cells, with rucaparib 20 µM, 100% = cells with rucaparib alone) 64.6% | viability ([16]; at 0.00488 µM, OCI-P5x cells, without rucaparib) 49.2% | viability ([16]; at 0.0195 µM, OCI-C5x cells, with rucaparib 10 µM, 100% = cells with rucaparib alone) 61.6% | viability ([16]; at 0.0195 µM, OCI-C5x cells, without rucaparib) 46.1% | viability ([16]; at 0.0195 µM, OCI-P5x cells, with rucaparib 20 µM, 100% = cells with rucaparib alone) 51.1% | viability ([16]; at 0.0195 µM, OCI-P5x cells, without rucaparib) 31.5% | viability ([16]; at 0.0781 µM, OCI-C5x cells, with rucaparib 10 µM, 100% = cells with rucaparib alone) 43.7% | viability ([16]; at 0.0781 µM, OCI-C5x cells, without rucaparib) 22.5% | viability ([16]; at 0.0781 µM, OCI-P5x cells, with rucaparib 20 µM, 100% = cells with rucaparib alone) 31.5% | viability ([16]; at 0.0781 µM, OCI-P5x cells, without rucaparib) 11.7% | viability ([16]; at 0.313 µM, OCI-C5x cells, with rucaparib 10 µM, 100% = cells with rucaparib alone) 31% | viability ([16]; at 0.313 µM, OCI-C5x cells, without rucaparib) 10.3% | viability ([16]; at 0.313 µM, OCI-P5x cells, with rucaparib 20 µM, 100% = cells with rucaparib alone) 10.6% | viability ([16]; at 0.313 µM, OCI-P5x cells, without rucaparib) 4.1% | viability ([16]; at 1.25 µM, OCI-C5x cells, with rucaparib 10 µM, 100% = cells with rucaparib alone) 11.2% | viability ([16]; at 1.25 µM, OCI-C5x cells, without rucaparib) 7.82% | viability ([16]; at 1.25 µM, OCI-P5x cells, with rucaparib 20 µM, 100% = cells with rucaparib alone) 3.74% | viability ([16]; at 1.25 µM, OCI-P5x cells, without rucaparib) 1.56% | viability ([16]; at 5 µM, OCI-C5x cells, with rucaparib 10 µM, 100% = cells with rucaparib alone) 4.91% | viability ([16]; at 5 µM, OCI-C5x cells, without rucaparib) 4% | viability ([16]; at 5 µM, OCI-P5x cells, with rucaparib 20 µM, 100% = cells with rucaparib alone) 5.99% | viability ([16]; at 5 µM, OCI-P5x cells, without rucaparib) 4.13%
0.19: normalised cell number [2, 17]
-8.15: SSMD [13]
0.849 and -0.703 and -1.06: z-score [12, 24]
0.34: normalised cell number [2, 18]
6870: cell count [13]
inactive: mean signal [1] 251 | red/green cell ratio (normalised) [2] 1.81 | outcome [14] | plate-normalised HSF1 focus index [13] 0.582 | outcome [15] | z-score [12, 23] -0.568 and -2.28 and -2.25 | viability ([16]; at 0.000305 µM, OCI-C5x cells, with rucaparib 10 µM, 100% = cells with rucaparib alone) 104% | viability ([16]; at 0.000305 µM, OCI-C5x cells, without rucaparib) 104% | viability ([16]; at 0.000305 µM, OCI-P5x cells, without rucaparib) 107%

Nc1[nH]c(=O)ncc1F
inactive: mean signal [1] 243 | red/green cell ratio (normalised) [2] 1.01 | outcome [3] | outcome [7] | outcome [8] | outcome [14] | outcome [9] | outcome [10] | z-score [12, 23] -0.163 and 0.671
0.9: normalised cell number [2, 18]
0.841 and -0.221: z-score [12, 24]
0.89: normalised cell number [2, 17]

CCCOc1ccc(C(=O)OCCN(CC)CC)cc1N
-0.35 and 0.529 and -1.27: z-score [12, 24]
1.2: normalised cell number [2, 17]
inactive: red/green cell ratio (normalised) [2] 1.08 | outcome [3] | outcome [5] | outcome [6] | outcome [7] | outcome [14] | outcome [9] | outcome [10] | z-score [12, 23] 0.278 and -0.171 and -0.393
active: mean signal [1] 287
1.3: normalised cell number [2, 18]

Nc1nnc(-c2cccc(Cl)c2Cl)c(N)n1
inactive: mean signal [1] 281 | red/green cell ratio (normalised) [2] 0.86 | outcome [3] | outcome [4] | outcome [7] | outcome [8] | outcome [14] | outcome [9] | outcome [10] | outcome [15] | z-score [12, 23] 1.04 and -0.0755 and -0.75
1.05: normalised cell number [2, 17]
0.91: normalised cell number [2, 18]
-2.18 and 0.0455 and -0.484: z-score [12, 24]
